Reference: PubChem BioAssay (EPA / NIEHS)
Active and inactive are the calls of the source. How the source made its calls: active means hit-call score of the fitted dose curve at least 0.9, where 1 is the maximum; inactive means score below 0.9.

Legend:
Settings in all cases: mRNA level, 48 h; actives raise or lower the signal
[1] = read-out: growth arrest and DNA damage 45 (GADD45A), GADD45A (gene 1647); test: LTEA_HepaRG_GADD45A: Life Technologies and Expression Analysis (LTEA) Assay for growth arrest and DNA damage 45 (GADD45A) using HepaRG (AID 2283458)
How it was run: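 Eight-point concentration-response in HepaRG cells: 48 h chemical exposure, 0.5% DMSO vehicle, top dose 100 uM. Normalized qRT-PCR mRNA readout with bidirectional fitting relative to DMSO.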

[2] = read-out: Forkhead box O3 (FOXO3), FOXO3 (gene 2309); test: LTEA_HepaRG_FOXO3: Life Technologies and Expression Analysis (LTEA) Assay for Forkhead box O3 (FOXO3) using HepaRG (AID 2283459)
How it was run: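 Gene-expression endpoint: FOXO3 transcript level by qRT-PCR in HepaRG cultures treated 48 h with chemicals up to 100 uM (half-log, 0.5% DMSO vehicle).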

[3] = read-out: ABC Transporter (ABCB1), ABCB1 (gene 5243); test: LTEA_HepaRG_ABCB1: Life Technologies and Expression Analysis (LTEA) Assay for ABC Transporter (ABCB1) using HepaRG (AID 2283460)
How it was run: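 Human liver HepaRG line treated 48 h with up to 100 uM compound (eight half-log points, 0.5% DMSO); ABCB1 mRNA change fitted bidirectionally against DMSO controls.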

[4] = read-out: growth arrest and DNA damage 45 (GADD45B), GADD45B (gene 4616); test: LTEA_HepaRG_GADD45B: Life Technologies and Expression Analysis (LTEA) Assay for growth arrest and DNA damage 45 (GADD45B) using HepaRG (AID 2283461)
How it was run: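 Values are bidirectional concentration-response fits against 0.5% DMSO controls. Underlying data: qRT-PCR mRNA levels in human HepaRG liver cells treated 48 h in serum-free induction medium, eight concentrations topping at 100 uM.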

[5] = read-out: ABC Transporter (ABCC3), ABCC3 (gene 8714); test: LTEA_HepaRG_ABCC3: Life Technologies and Expression Analysis (LTEA) Assay for ABC Transporter (ABCC3) using HepaRG (AID 2283462)
How it was run: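 Differentiated HepaRG liver cells receive test chemicals at eight concentrations (max 100 uM) for 48 h. Expression of ABCC3 is quantified by qRT-PCR against ACTB, GAPDH and POLR2A, and activity is fitted in both directions against the DMSO control.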

[6] = read-out: ABC Transporter (ABCB11), ABCB11 (gene 8647); test: LTEA_HepaRG_ABCB11: Life Technologies and Expression Analysis (LTEA) Assay for ABC Transporter (ABCB11) using HepaRG (AID 2283463)
How it was run: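 Using HepaRG cultures held in 0.5% DMSO, chemicals were tested at half-log dilutions from 100 uM for 48 h. Induction or suppression of ABCB11 mRNA, normalized to ACTB, GAPDH and POLR2A, was fitted bidirectionally against vehicle.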

[7] = read-out: ABC Transporter (ABCC2), ABCC2 (gene 1244); test: LTEA_HepaRG_ABCC2: Life Technologies and Expression Analysis (LTEA) Assay for ABC Transporter (ABCC2) using HepaRG (AID 2283464)
How it was run: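 Gene expression of ABCC2 was determined by qRT-PCR in HepaRG cells exposed 48 h to chemicals (highest 100 uM, half-log dilutions). Activity was fitted in both directions relative to 0.5% DMSO vehicle.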

[8] = read-out: Broad substrate specificity ATP-binding cassette transporter ABCG2 (Homo sapiens) (UniProt Q9UNQ0); test: LTEA_HepaRG_ABCG2: Life Technologies and Expression Analysis (LTEA) Assay for ABC Transporter (ABCG2) using HepaRG (AID 2283465)
How it was run: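 Gene expression of ABCG2 in HepaRG liver cells is quantified by qRT-PCR following 48 h exposure across an eight-point series topping at 100 uM. Values come from bidirectional fitting relative to DMSO vehicle.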

[9] = read-out: ATP-citrate lyase (ACLY), ACLY (gene 47); test: LTEA_HepaRG_ACLY: Life Technologies and Expression Analysis (LTEA) Assay for ATP-citrate lyase (ACLY) using HepaRG (AID 2283466)
How it was run: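 ACLY expression changes in human HepaRG liver cells are quantified by qRT-PCR after 48 h exposure to test chemicals (maximum 100 uM, half-log steps). Values are fitted in both directions relative to 0.5% DMSO vehicle.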

[10] = read-out: Peroxisomal acyl-coenzyme A oxidase 1 (ACOX1) gene, ACOX1 (gene 51); test: LTEA_HepaRG_ACOX1: Life Technologies and Expression Analysis (LTEA) Assay for Peroxisomal acyl-coenzyme A oxidase 1 (ACOX1) gene using HepaRG (AID 2283467)
How it was run: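 Human HepaRG hepatic cultures, 48 h treatment with test chemicals up to 100 uM. ACOX1 expression read by qRT-PCR relative to 0.5% DMSO vehicle.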

[11] = read-out: Alkaline Phosphatase, Placental (ALPP) gene, ALPP (gene 250); test: LTEA_HepaRG_ALPP: Life Technologies and Expression Analysis (LTEA) Assay for Alkaline Phosphatase, Placental (ALPP) gene using HepaRG (AID 2283468)
How it was run: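 Expression of ALPP was quantified by qRT-PCR against three housekeeping genes in human HepaRG cultures treated for 48 h with an eight-point concentration series up to 100 uM. Activity in either direction was fitted relative to 0.5% DMSO.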

[12] = read-out: Bcl-2 (BAD) gene, BAD (gene 572); test: LTEA_HepaRG_BAD: Life Technologies and Expression Analysis (LTEA) Assay for Bcl-2 (BAD) gene using HepaRG (AID 2283469)
How it was run: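 Activity values reflect up- or down-regulation of BAD mRNA in human HepaRG hepatic cells treated 48 h in serum-free medium, with eight-point half-log dosing capped at 100 uM and 0.5% DMSO vehicle.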

[13] = read-out: Bcl-2 (BAX) gene, BAX (gene 581); test: LTEA_HepaRG_BAX: Life Technologies and Expression Analysis (LTEA) Assay for Bcl-2 (BAX) gene using HepaRG (AID 2283470)
How it was run: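 Human HepaRG cells treated in duplicate for 48 h across eight concentrations (max 100 uM, 0.5% DMSO); BAX expression measured by qRT-PCR.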

[14] = read-out: adenosine kinase (ADK) gene, ADK (gene 132); test: LTEA_HepaRG_ADK: Life Technologies and Expression Analysis (LTEA) Assay for adenosine kinase (ADK) gene using HepaRG (AID 2283471)
How it was run: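 Following 48 h exposure of HepaRG cells in 0.5% DMSO (top concentration 100 uM, duplicate wells), ADK mRNA induction or suppression was measured by qRT-PCR, normalised to ACTB/GAPDH/POLR2A, and fitted bidirectionally relative to vehicle.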

[15] = read-out: Alpha-fetoprotein (AFP) gene, AFP (gene 174); test: LTEA_HepaRG_AFP: Life Technologies and Expression Analysis (LTEA) Assay for Alpha-fetoprotein (AFP) gene using HepaRG (AID 2283472);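 on AC50: AFP transcript by TaqMan qRT-PCR normalized to ACTB GAPDH and POLR2A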
How it was run: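 Measures AFP mRNA change in HepaRG after 48 h chemical exposure (8 half-log concentrations, highest 100 uM, 0.5% DMSO). Fold change relative to DMSO, fitted in both directions.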

BCL2L11 (gene 10018) = test: LTEA_HepaRG_BCL2L11: Life Technologies and Expression Analysis (LTEA) Assay for Bcl-2 (BCL2L11) gene using HepaRG (AID 2283473)
How it was run: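 Cells were plated, cultured 48 h, switched to serum-free induction medium, then dosed in duplicate for 48 h at eight half-log concentrations up to 100 uM. Lysates underwent RNA isolation and TaqMan qRT-PCR; gain or loss versus DMSO was fitted.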

[16] = read-out: Apolipoprotein A-V (APOA5) gene, APOA5 (gene 116519); test: LTEA_HepaRG_APOA5: Life Technologies and Expression Analysis (LTEA) Assay for Apolipoprotein A-V (APOA5) gene using HepaRG (AID 2283474)
How it was run: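 Human liver HepaRG cells are treated 48 h with test chemicals (100 uM top, half-log dilutions, 0.5% DMSO). APOA5 mRNA induction or loss is measured by qRT-PCR relative to vehicle.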

[17] = read-out: Apoptosis regulator Bcl-2 (Homo sapiens) (UniProt P10415); test: LTEA_HepaRG_BCL2: Life Technologies and Expression Analysis (LTEA) Assay for Bcl-2 gene using HepaRG (AID 2283475);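 further: BCL2 transcript by TaqMan qRT-PCR normalised to ACTB GAPDH and POLR2A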
How it was run: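 Each chemical was tested in duplicate on HepaRG cultures held in serum-free induction medium for 48 h, highest concentration 100 uM with half-log dilutions. Transcript levels came from multiplexed qRT-PCR, normalised to housekeeping genes; activity was scored in either direction relative to DMSO.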

[18] = read-out: Bcl-2 (BID) gene, BID (gene 637); test: LTEA_HepaRG_BID: Life Technologies and Expression Analysis (LTEA) Assay for Bcl-2 (BID) gene using HepaRG (AID 2283476)
How it was run: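 Assay used HepaRG hepatic cells treated 48 h in serum-free medium with half-log dilutions from 100 uM. Endpoint: BID mRNA, qRT-PCR, normalized to ACTB/GAPDH/POLR2A.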

Caspase-3 (Homo sapiens) = Caspase-3 (Homo sapiens) (UniProt P42574); test: LTEA_HepaRG_CASP3: Life Technologies and Expression Analysis (LTEA) Assay for cysteine-aspartic acid protease (CASP3) using HepaRG (AID 2283477)
How it was run: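 In HepaRG liver cells dosed for 48 h at up to 100 uM (eight-point, duplicate), CASP3 expression changes are scored by qRT-PCR. Activity is fitted in both directions with 0.5% DMSO as baseline.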

Measured: AC50

Chain of Caspase-3 (Homo sapiens) (P42574 whole entry, looked up): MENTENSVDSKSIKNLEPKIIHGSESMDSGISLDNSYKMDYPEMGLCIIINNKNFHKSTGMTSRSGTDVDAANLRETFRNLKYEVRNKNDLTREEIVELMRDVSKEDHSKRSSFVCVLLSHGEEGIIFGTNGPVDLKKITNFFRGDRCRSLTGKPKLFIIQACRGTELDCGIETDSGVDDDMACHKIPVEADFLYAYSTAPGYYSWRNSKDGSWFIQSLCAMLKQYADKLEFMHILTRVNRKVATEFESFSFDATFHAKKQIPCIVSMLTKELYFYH
Chain of Broad substrate specificity ATP-binding cassette transporter ABCG2 (Homo sapiens) (Q9UNQ0 whole entry, looked up): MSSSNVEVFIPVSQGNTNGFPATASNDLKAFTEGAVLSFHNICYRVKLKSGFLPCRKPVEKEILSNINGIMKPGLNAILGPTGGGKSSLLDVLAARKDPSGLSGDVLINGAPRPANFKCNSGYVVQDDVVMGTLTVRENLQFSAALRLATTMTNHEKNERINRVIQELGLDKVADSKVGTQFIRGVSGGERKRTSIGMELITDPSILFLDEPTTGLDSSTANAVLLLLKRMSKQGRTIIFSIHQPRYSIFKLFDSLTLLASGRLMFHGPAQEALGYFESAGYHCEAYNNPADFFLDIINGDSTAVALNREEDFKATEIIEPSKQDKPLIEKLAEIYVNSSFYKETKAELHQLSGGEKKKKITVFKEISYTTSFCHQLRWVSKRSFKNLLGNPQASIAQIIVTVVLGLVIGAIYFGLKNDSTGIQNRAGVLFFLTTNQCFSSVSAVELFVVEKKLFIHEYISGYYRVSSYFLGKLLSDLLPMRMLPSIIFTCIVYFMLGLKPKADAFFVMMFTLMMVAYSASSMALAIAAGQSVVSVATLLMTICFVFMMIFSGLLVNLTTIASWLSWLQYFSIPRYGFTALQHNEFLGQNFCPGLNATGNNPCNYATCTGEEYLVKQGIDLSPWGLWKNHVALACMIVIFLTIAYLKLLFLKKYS
Chain of Apoptosis regulator Bcl-2 (Homo sapiens) (P10415 whole entry, looked up): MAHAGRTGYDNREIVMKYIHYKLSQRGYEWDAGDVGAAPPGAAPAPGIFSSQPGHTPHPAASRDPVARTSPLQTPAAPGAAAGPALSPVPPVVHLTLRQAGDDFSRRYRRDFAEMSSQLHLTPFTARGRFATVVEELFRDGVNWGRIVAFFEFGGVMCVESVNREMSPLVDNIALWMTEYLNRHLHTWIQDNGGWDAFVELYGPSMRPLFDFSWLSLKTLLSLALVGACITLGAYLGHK

CCCCCCCCC(=O)O
inactive: all assays above

c1ccc2c(c1)Cc1ccccc1-2
inactive: all assays above

CC(C)(C)c1ccc(O)c(C(C)(C)C)c1
active: [17] 0.123 µM
inactive: all other assays above

CC1=C(/C=C/C(C)=C/C=C/C(C)=C/C(=O)O)C(C)(C)CCC1
active: [3] 0.81 µM | [6] 29.4 µM | [8] 3.14 µM | [13] 20.4 µM | [15] 35.9 µM
inactive: all other assays above

CC(C)(C)CC(C)(C)c1ccc(O)c(-n2nc3ccccc3n2)c1
active: [3] 50 µM | [7] 50 µM | [8] 30.6 µM
not listed: [15]
inactive: all other assays above

C=C(C)C(=O)OCCC(F)(F)C(F)(F)C(F)(F)C(F)(F)C(F)(F)C(F)(F)F
inactive: all assays above
